The entries come from a sample that favours hits as a whole.
miR-122 inh – miR-122 sensor activation; activation, % at 12.5 µM; hit rate 0.14% among 340,000; Huh7 psiCHECK-miR122 Renilla luciferase sensor, 48 h;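 active = mean activation of 30% or more, with every replicate also reaching 30%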;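 also: higher luciferase signal means stronger suppression of miR-122 activity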
Numbers stand for hits.

Results for COc1cccc(C#Cc2ccc3c(c2)O[C@@H](CN(C)S(=O)(=O)c2ccccc2F)[C@H](C)CN([C@@H](C)CO)S3(=O)=O)c1 ?
miR-122 inh: inactive

Results for Cc1ccc(-c2cnc3c(c2)C(=O)N([C@H](C)CO)C[C@H](C)[C@H](CN(C)C(=O)c2ccncc2)O3)cc1 ?
miR-122 inh: inactive

Results for O=C(C1CCCCC1)N1C[C@@H]2[C@H](c3ccccc31)[C@H](CO)N2Cc1ccccc1Cl ?
miR-122 inh: 40

Results for Cc1ccc(S(=O)(=O)N(C)C[C@H]2Oc3cc(-c4cccc(F)c4)ccc3S(=O)(=O)N([C@H](C)CO)C[C@@H]2C)cc1 ?
miR-122 inh: inactive

How did CSc1cccc(NS(=O)(=O)c2ccccc2)c1 do in these assays?
miR-122 inh: 35

Results for C/C=C/c1ccc2c(c1)O[C@@H](CN(C)Cc1ccccc1F)[C@H](C)CN([C@@H](C)CO)S2(=O)=O ?
miR-122 inh: inactive

What do the screens show for `C[C@H](CO)N1C[C@H](C)[C@@H](CN(C)S(=O)(=O)c2ccc(F)cc2)Oc2ncc(/C=C/c3ccccc3)cc2C1=O`?
miR-122 inh: inactive

What do the screens show for `COc1ccc(NC(=O)N(C)C[C@@H]2Oc3cc(C#CCC(C)C)ccc3S(=O)(=O)N([C@@H](C)CO)C[C@@H]2C)cc1`?
miR-122 inh: 43

Results for COCC(=O)N(C)C[C@@H]1Oc2cc(Br)ccc2S(=O)(=O)N([C@@H](C)CO)C[C@H]1C ?
miR-122 inh: inactive

Results for C[C@@H]1CN([C@@H](C)CO)C(=O)c2cc(C#Cc3ccccn3)cnc2O[C@@H]1CN(C)C(=O)CCN1CCCCC1 ?
miR-122 inh: inactive

Results for C[C@@H]1CN([C@@H](C)CO)C(=O)c2cc(-c3cncnc3)cnc2O[C@H]1CN(C)Cc1ccccc1 ?
miR-122 inh: inactive

Results for COCC#Cc1cnc2c(c1)C(=O)N([C@@H](C)CO)C[C@H](C)[C@H](CN(C)Cc1ccccc1)O2 ?
miR-122 inh: inactive

How did C[C@@H]1CN([C@H](C)CO)S(=O)(=O)c2ccc(C3=CCCCC3)cc2O[C@@H]1CN(C)Cc1ccccc1 do in these assays?
miR-122 inh: inactive

What do the screens show for `C[C@@H]1CN([C@H](C)CO)C(=O)c2cccc(NC(=O)NC3CCCCC3)c2O[C@H]1CN(C)Cc1ccc(Cl)c(Cl)c1`?
miR-122 inh: inactive

How did CC(C)CC#Cc1cnc2c(c1)C(=O)N([C@H](C)CO)C[C@H](C)[C@H](CN(C)C(=O)NC1CCCC1)O2 do in these assays?
miR-122 inh: inactive

How did CCCN1C[C@H](C)[C@@H](OC)CN(C)C(=O)c2ccc(NC(=O)COC)cc2OC[C@H]1C do in these assays?
miR-122 inh: inactive

What do the screens show for `CCCC#Cc1ccc2c(c1)O[C@H](CN(C)C(=O)c1ccncc1)[C@H](C)CN([C@@H](C)CO)S2(=O)=O`?
miR-122 inh: 31.5

How did C/C=C/c1ccc2c(c1)O[C@H](CN(C)C(=O)CC1CC1)[C@H](C)CN([C@H](C)CO)S2(=O)=O do in these assays?
miR-122 inh: inactive

Results for C[C@@H]1CN([C@@H](C)CO)C(=O)c2cc(-c3ccc(F)cc3)cnc2O[C@H]1CN(C)C(=O)c1ccccn1 ?
miR-122 inh: inactive

Results for C[C@@H]1CN([C@@H](C)CO)C(=O)c2cc(C#Cc3ccc(F)cc3)cnc2O[C@@H]1CN(C)CC1CCOCC1 ?
miR-122 inh: inactive

How did C[C@H](CO)N1C[C@H](C)[C@@H](CN(C)S(C)(=O)=O)Oc2cc(C#Cc3ccccc3)ccc2S1(=O)=O do in these assays?
miR-122 inh: inactive

How did CC(C)C#Cc1ccc2c(c1)O[C@@H](CN(C)C(=O)c1ccccc1)[C@H](C)CN([C@H](C)CO)S2(=O)=O do in these assays?
miR-122 inh: inactive

Results for C[C@H]1CN([C@@H](C)CO)C(=O)c2cc(C#Cc3cccc(F)c3)cnc2O[C@H]1CN(C)C(=O)C1CC1 ?
miR-122 inh: inactive

What do the screens show for `CC#CCCCC(=O)Nc1ccccc1C(=O)O`?
miR-122 inh: 32

How did Nc1cccc2nc3ccccc3cc12 do in these assays?
miR-122 inh: 51

How did C[C@H](O)C#Cc1ccc2c(c1)O[C@@H](CN(C)C)[C@H](C)CN([C@@H](C)CO)S2(=O)=O do in these assays?
miR-122 inh: inactive

Results for C[C@H](O)C#Cc1cnc2c(c1)C(=O)N([C@H](C)CO)C[C@@H](C)[C@@H](CN(C)C(=O)CN(C)C)O2 ?
miR-122 inh: inactive

Results for COCC#Cc1cnc2c(c1)C(=O)N([C@H](C)CO)C[C@H](C)[C@@H](CN(C)C(=O)Nc1ccccc1OC)O2 ?
miR-122 inh: inactive

Results for C[C@@H]1CN([C@@H](C)CO)S(=O)(=O)c2ccc(C#C[C@@H](C)O)cc2O[C@@H]1CN(C)Cc1cncnc1 ?
miR-122 inh: inactive

How did C[C@H](CO)N1C[C@H](C)[C@H](CN(C)C(=O)Nc2ccc(F)cc2)Oc2cc(C#CC3(O)CCCC3)ccc2S1(=O)=O do in these assays?
miR-122 inh: inactive

Results for C[C@H](CO)N1C[C@H](C)[C@@H](CN(C)Cc2ccc(C(F)(F)F)cc2)Oc2c(NC(=O)c3cnccn3)cccc2C1=O ?
miR-122 inh: inactive

What do the screens show for `C[C@H]1CN([C@@H](C)CO)C(=O)c2cc(C#Cc3ccccc3)cnc2O[C@@H]1CN(C)Cc1ccccn1`?
miR-122 inh: inactive

Results for Cc1cc(NS(=O)(=O)c2ccc(NC(=O)C(CC(C)C)N3C(=O)c4ccccc4C3=O)cc2)nc(C)n1 (configuration not stated) ?
miR-122 inh: 35

Results for C[C@@H]1CN([C@@H](C)CO)S(=O)(=O)c2ccc(-c3cncnc3)cc2O[C@H]1CN(C)Cc1ccccc1 ?
miR-122 inh: inactive

Results for CCCCN(CCCC)C(=O)CN(C)S(=O)(=O)c1ccc2c(c1)n(C)c(=O)c(=O)n2C ?
miR-122 inh: 50

How did CNC[C@H]1Oc2cc(C#Cc3cccc(F)c3)ccc2S(=O)(=O)N([C@H](C)CO)C[C@@H]1C do in these assays?
miR-122 inh: inactive

What do the screens show for `C[C@@H]1CN([C@H](C)CO)S(=O)(=O)c2ccc(C#Cc3ccncc3)cc2O[C@@H]1CN(C)C(=O)c1ccncc1`?
miR-122 inh: inactive

How did COc1ccccc1-c1ccc2c(c1)O[C@@H](CN(C)S(=O)(=O)c1ccc(C)cc1)[C@H](C)CN([C@@H](C)CO)S2(=O)=O do in these assays?
miR-122 inh: inactive

What do the screens show for `C[C@H]1CN([C@@H](C)CO)C(=O)c2cc(C#Cc3ccc(F)cc3)cnc2O[C@H]1CN(C)C(=O)c1ccccc1F`?
miR-122 inh: inactive

What do the screens show for `O=C(COC(=O)c1ccccc1C(=O)c1ccc(Cl)c([N+](=O)[O-])c1)NC1CCCCCC1`?
miR-122 inh: 63

Results for Clc1ccc(CSc2nnc(-c3ccncc3)o2)c(Cl)c1 ?
miR-122 inh: 33

How did O=C(Nc1ccccc1F)N1[C@H](CO)[C@@H]2c3ccccc3NC[C@@H]21 do in these assays?
miR-122 inh: 42

Results for C[C@H](CO)N1C[C@H](C)[C@@H](CN(C)Cc2ccccn2)Oc2ncc(-c3ccc(F)cc3)cc2C1=O ?
miR-122 inh: inactive

What do the screens show for `CO[C@H]1CN(C)C(=O)c2ccc(NC(=O)c3ccccc3)cc2OC[C@H](C)N(C)C[C@H]1C`?
miR-122 inh: inactive

What do the screens show for `C[C@@H]1CN([C@H](C)CO)S(=O)(=O)c2ccc(C#CC3(O)CCCC3)cc2O[C@@H]1CN(C)C(=O)Nc1ccc(F)cc1`?
miR-122 inh: inactive

What do the screens show for `CO[C@H]1CN(C)C(=O)c2ccc(NS(=O)(=O)c3ccc(C)cc3)cc2OC[C@@H](C)N(C)C[C@H]1C`?
miR-122 inh: inactive

Results for N/C(Cc1cccc2ccccc12)=N\OC(=O)c1ccc2c(c1)OCO2 ?
miR-122 inh: inactive

Assay outcomes deposited in PubChem by Broad Institute.
